Consider nine molecules from PubChem BioAssay (NCI).

This is part of a sample that, as a whole, favours compounds with a hit. Of some 83,000 tested, about 20% had one in any assay.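 Cells were grown in 96-well plates and exposed to the test compound at a single concentration for 48 hours; results are reported as percent growth, with values below 10 considered active.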 Unmarked numbers belong to inactive results. Activity calls are given as the source filed them.

Holding throughout (assay): NCI-60 one-dose screen, 48 h (100 = growth as untreated, 0 = no growth, -100 = all killed)
In assay [1] the test system is RPMI-8226 leukemia. Conditions: 10 µM unless noted.
Assay [2] deals with OVCAR-8 ovarian. Conditions: 10 µM unless noted.
The subject of assay [3] is OVCAR-5 ovarian. To be noted: 10 µM unless noted.
The subject of assay [4] is OVCAR-4 ovarian. To be noted: 10 µM unless noted.
Assay [5] relates to IGROV1 ovarian. Conditions: 10 µM unless noted.
Assay [6] relates to OVCAR-3 ovarian. Conditions: 10 µM unless noted.
The test system of assay [7] is HS 578T breast. To be noted: 10 µM unless noted.
For assay [8], the system named is NCI/ADR-RES ovarian. Conditions: 10 µM unless noted.
Assay [9] concerns T-47D breast. Conditions: 10 µM unless noted.
Assay [10] concerns BT-549 breast. Conditions: 10 µM unless noted.
Assay [11] relates to MDA-MB-435 melanoma. Conditions: 10 µM unless noted.
Assay [12] concerns SW-620 colon. To be noted: 10 µM unless noted.
The subject of assay [13] is MCF7 breast. Conditions: 10 µM.
The subject of assay [14] is HCT-116 colon. Conditions: 10 µM unless noted.
For assay [15], the system named is HCC-2998 colon. Conditions: 10 µM unless noted.
For assay [16], the system named is KM12 colon. Conditions: 10 µM unless noted.

Regarding `COC(=O)c1ccc(NC(=O)CSc2nc3ccccc3c(=O)n2-c2ccccc2)cc1`, the growth in assay [1] is 89.4%; in assay [2] it was 101%; in assay [3] it was 94.7%; in assay [4], 90.6%; in assay [5], 90.9%; in assay [6] it was 92.6%. For the same molecule, the growth is 101% in assay [7]; 104% in assay [8]; 92.1% in [9]; 94.4% in assay [10]; 104% in assay [11]; 105% in assay [12]. The growth in assay [13] is 106%; in assay [14] it was 97.7%; in assay [15], 98.8%; in assay [16], 99.8%.

In the case of `COc1cc(/C=C/C(=O)c2ccc(Cl)cc2)cc(CN2CCCCC2)c1O`, the growth is 50.9% in [1]; 89.3% in assay [2]; 99.7% in assay [3]; 76.7% in assay [4]; 90.5% in assay [5]; 93.8% in assay [6]. Moreover, the growth is 85.4% in [7]; 88.5% in assay [8]; 79.3% in assay [9]; 91.2% in [10]; 74% in [11]; 88.6% in [12]. Moreover, the growth in assay [13] was 48.1%; in [14], 82.1%; in assay [15], 95.5%; in assay [16], 72.6%.

As to `O=C1/C(=C/c2cccc(O)c2)COc2ccc(O)cc21`, the growth is -10.6% (active) in assay [1]; 68.7% in [2]; 105% in assay [3]; 98.1% in assay [4]; 78.1% in [5]; 55.5% in [6]. Moreover, the growth in assay [7] is 101%; in assay [8], 96.7%; in assay [9], 86.8%; in assay [10], 98.1%; in assay [11] it was 60.3%; in assay [12], 9.65% (active). In addition, the growth is 14% in assay [13], 10.1% in assay [14], 103% in assay [15] and 20.9% in assay [16].

Regarding `O=C(/C=C/c1ccc(F)cc1)c1ccc(Nc2nc(NCCO)nc(Nc3ccc(Cl)cc3)n2)cc1`, the growth in assay [1] is 1.78% (active); in [2], 78.4%; in assay [3], 96.8%; in [4], 78.6%; in assay [5], 96.4%; in [6], 77%. Moreover, the growth in assay [7] was 86.8%; in assay [8] it was 87.2%; in assay [9], 41.5%; in [10], 72%; in [11] it was 74.5%; in assay [12], 46.3%. In addition, the growth in assay [13] is 4.3% (active); in assay [14], 8.67% (active); in [15], 29.9%; in assay [16], 25.5%.

For the molecule `Cc1ccccc1CNC(=O)C1CN(c2ccc(Cl)cc2)N(c2ccc(Cl)cc2)C1=O` (centres undefined), the growth in assay [1] is 65%; in assay [2], 87.9%; in assay [3], 91.8%; in assay [4], 84.1%; in [5], 89.7%; in assay [6] it was 81.1%. The growth in assay [7] is 85.5%; in assay [8] it was 84.3%; in [9], 71.6%; in assay [10], 90.6%; in [11], 35.9%; in assay [12], 81.9%. Moreover, the growth was 74.1% in assay [13], 83.8% in assay [14], 100% in [15] and 87.2% in [16].

As to `Cc1ccc2sc3c(NCCCNCCO)nc4ccccc4c3c(=O)c2c1`, the growth in assay [1] was -16.5% (active); in assay [2], 22.4%; in assay [3], 90.7%; in [4], 60.4%; in assay [5] it was 48.8%; in assay [6], 26.6%. Besides, the growth in assay [7] was 44.2%; in assay [8], 72.6%; in assay [9], -39.5% (active); in assay [10] it was 90.2%; in assay [11], -80% (active); in [12], -78.2% (active). Moreover, the growth in [13] is -78.8% (active); in assay [14] it was -67% (active); in [15], -75.5% (active); in [16] it was -50.4% (active).

On to `CC1(O)COCCCCOc2c(CN)cccc2NC(=O)c2nc(cnc2N)-c2ccc(cc2)S(=O)(=O)C(C)(C)C1` (centres undefined), for which the growth in assay [1] is -36.8% (active); in [2] it was -22.8% (active); in assay [3], 3.73% (active); in assay [4], -70.2% (active); in assay [5] it was -57.3% (active); in assay [6], -77.2% (active). The growth in assay [7] is -53.2% (active); in [8], 48.5%; in assay [9] it was -19.8% (active); in assay [10] it was 85.4%; in assay [11], -93.4% (active); in assay [12] it was -64.2% (active). The growth is -79.4% (active) in [13], -56.5% (active) in assay [14], -1.91% (active) in assay [15] and -72.7% (active) in [16].

Regarding `O=C(/C=C/c1ccc(Cl)cc1)c1ccc(Nc2nc(NCCO)nc(N3CCOCC3)n2)cc1`, the growth in assay [1] was 12.3%; in assay [2], 83.6%; in assay [3], 101%; in assay [4], 93%; in [5], 84%; in assay [6] it was 63.1%. Besides, the growth in [7] was 90.7%; in assay [8] it was 88.9%; in assay [9] it was 67.1%; in assay [10], 85%; in assay [11] it was 77.9%; in [12], 50.4%. Besides, the growth in assay [13] was 9.73% (active); in [14], 18.6%; in assay [15], 99%; in assay [16], 28.5%.

Consider `COc1ccc2c(c1)C=C1CSCC3=Cc4cc(OC)ccc4OC13O2`, for which the growth in assay [1] was 19.5%; in [2], 25.4%; in assay [3] it was 41.1%; in assay [4], 47.8%; in assay [5], 31.6%; in [6], -6.42% (active). Further, the growth is -0.917% (active) in [7]; -1.58% (active) in assay [8]; 48.4% in assay [9]; 30.8% in [10]; -40% (active) in assay [11]; 33.2% in assay [12]. Besides, the growth was 19.7% in assay [13], 9.24% (active) in [14], 9.67% (active) in assay [15] and 16.6% in [16].
